Screens from PubChem BioAssay.
This is a sample that favours compounds with a hit; in the whole collection about 3.5% have one here.
MITF primary = human MITF inhibition, primary screen; O75030; inhibition, % at 2.6 µM; AlphaScreen MITF homodimerization, bead proximity signal; 650,000 tested, 0.91% active; in the data active = inhibition above about 50%;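 also: 0% = vehicle wells with protein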
FBW7 activator = activators of human E3 ligase FBW7 | 650,000 tested, 0.13% active | AlphaScreen FBW7–phospho-cyclin E peptide binding, activator screen | normalized activity (activation), % at 26.1 µM | Q969H0 | AID 1259310; in the data active = normalized activity above about 1.9%;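 also: purified mutant Fbw7 with reduced substrate affinity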
GPR151 activ = activates the human receptor GPR151; Q8TDV0; 650,000 tested, 1% active; activation, % at 11.2 µM; AID 1508602; PathHunter beta-arrestin GPR151 cells, luminescence; in the data active = activation above about 4.9%;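 also: 0% = median of compound wells and 100% = cells with positive control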
Target sequence (Q8TDV0 whole entry, looked up): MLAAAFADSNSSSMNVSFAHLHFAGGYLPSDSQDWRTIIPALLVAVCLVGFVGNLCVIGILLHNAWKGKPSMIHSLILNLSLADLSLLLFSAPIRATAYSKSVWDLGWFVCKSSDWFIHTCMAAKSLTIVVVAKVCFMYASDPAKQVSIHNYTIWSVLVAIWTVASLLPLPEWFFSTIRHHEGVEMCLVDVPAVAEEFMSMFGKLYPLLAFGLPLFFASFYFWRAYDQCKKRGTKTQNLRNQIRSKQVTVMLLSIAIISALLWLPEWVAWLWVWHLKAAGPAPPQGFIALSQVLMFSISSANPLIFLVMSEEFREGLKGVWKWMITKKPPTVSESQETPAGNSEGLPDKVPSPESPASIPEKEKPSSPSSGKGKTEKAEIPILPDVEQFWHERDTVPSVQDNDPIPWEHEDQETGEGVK
TEAD-YAP block = TEAD-YAP interaction inhibition. HEK-TIYL cells, TEAD-Gal4/YAP UAS-luciferase luminescence. inhibition, % at 9.12 µM. 640,000 tested, 1.4% active. AID 1259422; in the data active = inhibition above about 32%;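 also: 0% = median of test compound wells and 100% = reference inhibitor wells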
Starred values were filed as active, the others as inactive.

SMILES	MITF primary	FBW7 activator	GPR151 activ	TEAD-YAP block
O=C(O)c1ccc(N/N=C/c2c(F)cccc2Cl)cc1	2	0	-8	36*
CN(C)S(=O)(=O)c1cccc(C(=O)Nc2cccc(O)c2)c1	-10	0	0	58*
CCOC(=O)c1ccc(N/C=C\C(=O)c2ccc3c(c2)OCO3)cc1	-11	0	-1	33*
CCOc1ccccc1C(=O)Nc1cc(C)nn1-c1nc2ccccc2[nH]1	-2	0	2	54*
Cc1ccccc1-n1nc2c(c1NC(=O)c1cc([N+](=O)[O-])ccc1Cl)CSC2	11	0	0	74*
Cc1ccccc1-n1nnnc1Sc1ccc([N+](=O)[O-])c2cnccc12	-7	0	1	44*
c1ccc(-c2ccc(-c3nc4ccccc4s3)cc2)cc1	-11	0	0	92*
COc1ccc(C2=Nn3c(nnc3-c3cccc(F)c3)SC2)cc1	8	1	-1	64*
COc1cc(NC(=O)c2ccc(-c3c(C)nn(C)c3C)s2)cc(OC)c1OC	12	0	-1	51*
CCCCN(C(=O)CCl)C1CCS(=O)(=O)C1 (configuration not stated)	6	0	2	73*
NC(=O)c1cccn1Cc1cccc(Cl)c1	3	0	1	6
c1csc(Cn2nnnc2CN2CCN(C3CCCC3)CC2)c1	12	0	0	6
CCOC(=O)C1=C(C)N=c2s/c(=C/c3cn(C)c4ccccc34)c(=O)n2C1c1cccs1 (configuration not stated)	6	0	0	-7
CC(C)n1c(=O)[nH]c2c(C(N)=O)nc(C3=Cc4ccccc4OC3)nc21	7	1	0	11
CCCNc1nc(Nc2ccncc2)nc2c1ncn2-c1ccsc1	-4	0	0	56*
CCCCOc1ccc(C(=O)Nc2ccc3nc(SCC(=O)Nc4ccc(CC)cc4)sc3c2)cc1	8	0	1	2
CN1C(=O)c2ccccc2C(C(=O)NCc2ccco2)C1c1cn(C)c2ccccc12 (configuration not stated)	28	1	-1	7
O=C(NN1C(=O)c2cccc3c([N+](=O)[O-])ccc(c23)C1=O)c1ccc([N+](=O)[O-])cc1	17	2.6*	0	8
COc1ccccc1CNc1ccc(C(=O)O)cc1[N+](=O)[O-]	-4	0	0	10
O=C(c1cc(-c2cccc(O)c2)on1)N1CCCCC1	16	0	-3	67*
COc1ccc(Nc2nsc(C(=O)c3ccc(F)cc3)c2N)cc1	-4	0	-1	44*
Cc1ccc(-n2c(SCC(=O)N3CCCC3)nc3c(sc(=S)n3-c3ccccc3C)c2=O)cc1	39	0	0	3
Cc1ccc(NC(=O)CC23CC4CC(CC(C4)C2)C3)cc1	8	0	1	-2
COc1cc(CN2CCN(C(=O)c3cc(OC)c(OC)c(OC)c3)CC2)c([N+](=O)[O-])cc1OC	36	0	-2	-4
N#C/C(=C/c1cc(Cl)ccc1Cl)c1nc2ccccc2c(=O)[nH]1	8	0	4	-9
SMILES	MITF primary	FBW7 activator	GPR151 activ	TEAD-YAP block
COc1ccc(S(=O)(=O)Nc2ccccc2C(=O)NCc2ccccc2)cc1Cl	19	1	0	11
COc1ccc(CSc2nc3cc(Cl)ccc3n2C(C)c2ccccc2)cc1F (configuration not stated)	-6	0	2	-10
COCCNC(=O)c1ccc(CNC(=O)c2ccc3c(c2)OCO3)cc1	9	0	-1	-8
CC(C)C[C@@H](NC(=O)[C@H](Cc1ccccc1)NC(=O)c1cnccn1)B(O)O	-8	0	2	62*
COc1cc(C2C(C(=O)OCC3CCCO3)=C(C)NC3=C2C(=O)CC(C)(C)C3)ccc1OCc1ccccc1 (configuration not stated)	-1	0	-1	15
Cc1cccc(OCCCCN2CCNCC2)c1	14	0	2	-3
Cc1cnc(NCCN2CCOCC2)nc1NCc1cccc(C(F)(F)F)c1	-6	0	1	32*
Cc1nc2cc(NC(=O)c3ccc(S(=O)(=O)N(C)C4CCCCC4)cc3)ccc2s1	12	0	0	38*
CN1/C(=C\C(C[N+](=O)[O-])c2ccc3c(c2)OCO3)C(C)(C)c2ccccc21 (configuration not stated)	8	0	0	49*
COc1cc(C)c2c(c1)oc(=O)c1ccccc12	22	2.2*	3	-6
COc1cc(Nc2nccc(Nc3ccc(N4CCOCC4)cc3)n2)cc(OC)c1OC	18	0	0	44*
Nn1c(SCC(=O)NC(c2ccccc2)c2ccccc2)nnc1C1CC1	-19	0	-1	12
CCOC(=O)CCn1c(=O)c2c(nc3n2CCN3c2ccccc2)n(C)c1=O	2	0	4	3
C=CCn1c2ccccc2c2nnc(SCC(=O)Nc3cccc4ccccc34)nc21	-8	0	2	17
CCN(CC)c1ccc(/C=N\Nc2cc(=O)n(C)c(=O)n2C)cc1	4	0	0	55*
CCOc1ncccc1C(=O)NNc1ccc(C(F)(F)F)cn1	4	0	1	5
CC(C)COc1cc(=O)[nH]c(=S)[nH]1	-9	0	-1	3
O=C(N/N=C/c1ccc(O)c(O)c1)c1cc(O)cc(O)c1	19	0	-1	17
COc1cccc(CN(CCCO)C(=O)C(O)c2ccc(-c3cn[nH]c3C)cc2)c1 (configuration not stated)	16	0	-1	-5
Cc1ccc2nc(-c3ccc(N)cc3O)oc2c1	5	0	-1	16
C=CCSC(=C(C#N)C#N)c1cc2c([nH]1)CCCC2	10	0	-1	51*
Cc1ccc(-c2ncn(-c3ccc(Nc4cc(Nc5ccccc5C(N)=O)c(C)cn4)cc3)n2)cn1	-15	0	4	38*
COc1ccc(O)c(/C=N/Nc2nnc(C)c(=O)[nH]2)c1	79*	-1	-2	72*
Nc1ccc(N2C(=O)c3ccc(N)cc3C2=O)cc1	8	0	0	34*
COc1ccc(/C=N/NC(=O)c2ccncc2)cc1I	4	0	0	-6
SMILES	MITF primary	FBW7 activator	GPR151 activ	TEAD-YAP block
O=C(Nc1cc(-c2ccccc2Oc2cccc(F)c2)ccn1)C1CCOC1 (configuration not stated)	50	1	2	33*
COc1ccc(Nc2nc3[nH]c(=O)cc(O)c3s2)cc1	-17	0	0	-7
O=C1CCCN1CCCNc1nc(NC2CC2)c2ncn(-c3ccccc3)c2n1	5	0	-2	42*
CC(C)C(NC(=O)c1ccc(F)cc1)C(=O)O (configuration not stated)	3	0	-1	1
c1ccc(-c2nc3cnccn3c2NCc2ccc3c(c2)OCO3)cc1	-2	0	1	-2
COc1ccc(C(C)=O)cc1COC(=O)/C=C/c1ccc(C)o1	-13	0	1	-1
O=C(OCC(=O)N1CCCC1=O)c1ccc2ccccc2n1	-1	0	-1	5
